# In PubChem BioAssay (NCI):
# About 83,000 compounds went through this panel and 20% of them were active in at least one assay; those are over-represented in the sample as a whole.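 Interpretation: 100, growth as untreated; towards 0, rising growth inhibition; 0, no net growth; 0 to -100, cell death. Compounds scoring below 10 were considered active.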 Values without a mark were called inactive. Activity calls are given as the source filed them.
# Tests used:
# Assay in all cases: NCI-60 one-dose screen, 48 h (100 = growth as untreated, 0 = no growth, -100 = all killed)
# Conditions in all cases: 10 µM unless noted
# [1] = system: SK-MEL-2 melanoma
# [2] = system: EKVX NSCLC
# [3] = system: SN12C renal
# [4] = system: UO-31 renal
# [5] = system: TK-10 renal
# [6] = system: ACHN renal
# [7] = system: CAKI-1 renal
# [8] = system: A498 renal
# [9] = system: CCRF-CEM leukemia
# [10] = system: MOLT-4 leukemia
# [11] = system: SR leukemia
# [12] = system: RPMI-8226 leukemia
# [13] = system: OVCAR-8 ovarian
# [14] = system: OVCAR-5 ovarian
# [15] = system: OVCAR-4 ovarian
# [16] = system: SK-OV-3 ovarian
# [17] = system: IGROV1 ovarian
# [18] = system: OVCAR-3 ovarian
# [19] = system: HS 578T breast
# [20] = system: NCI/ADR-RES ovarian
SMILES,growth [1],growth [2],growth [3],growth [4],growth [5],growth [6],growth [7],growth [8],growth [9],growth [10],growth [11],growth [12],growth [13],growth [14],growth [15],growth [16],growth [17],growth [18],growth [19],growth [20]
O=C(/C=C/c1cccc([N+](=O)[O-])c1)c1ccc(Nc2nc(Nc3ccc(F)cc3)nc(Nc3ccc(Cl)cc3)n2)cc1,70%,79.5%,88.3%,79.8%,141%,92%,91.4%,110%,43.6%,3.89% (active),8.59% (active),32%,86.3%,62.7%,97.3%,110%,84.4%,104%,106%,83.9%
COc1ccc(C2CC(=O)Oc3c(OC)c4c(c(OC)c32)OCO4)cc1 (stereo not given),101%,101%,98%,84.7%,96.4%,103%,96.8%,88.7%,88.9%,96.3%,61.8%,89.4%,98.2%,92.2%,106%,92%,92.7%,109%,93.7%,92.4%
CCNCCNc1c(C)c(-c2ccc(C(F)(F)F)cc2)c(C#N)c2nc3ccccc3n12,102%,92.4%,67.2%,79.1%,109%,82.5%,92.3%,69.6%,86.9%,90.9%,-0.902% (active),86.4%,95.3%,104%,88.2%,111%,78.9%,96.4%,90.8%,101%
CNC1=C(Br)C(=O)c2c(C(=O)OC)c(C)nc(C)c2C1=O,52.1%,79.3%,45.4%,77.4%,132%,72%,68.2%,93.1%,77.3%,79.8%,86.5%,75.8%,38.7%,97.3%,35.4%,116%,67.6%,1.75% (active),72.4%,74.7%
CCCCCC(C)(O)C(C(=O)O)c1ccccc1 (stereo not given),108%,104%,97.8%,94.5%,104%,96.1%,100%,90.3%,105%,112%,102%,101%,101%,96.1%,102%,101%,102%,119%,107%,112%
CSc1nn2c(-c3cc4cc(Br)ccc4oc3=O)ccnc2c1C#N,104%,92.2%,102%,89.8%,157%,105%,92.9%,104%,101%,104%,94.7%,103%,104%,112%,101%,105%,97.2%,114%,109%,110%
COc1ccc(NC(=O)c2ccc(NC3=C(c4ccc(Cl)cc4)C(=O)NC3=O)cc2)cc1,70.4%,84.7%,88.6%,64.6%,82.8%,85.9%,83.9%,87.5%,85.1%,52.6%,57.1%,73.8%,84.8%,100%,84.1%,69.8%,92.8%,89.2%,102%,88.3%
c1ccc(Cn2cc3c(c2)-c2nc(Nc4ccccc4)ncc2CC3)cc1,92.6% [100 µM],72.1% [100 µM],87.8% [100 µM],93% [100 µM],72.8% [100 µM],81.8% [100 µM],59.2% [100 µM],105% [100 µM],2.85% [100 µM] (active),107% [100 µM],114% [100 µM],88.2% [100 µM],67.5% [100 µM],82.8% [100 µM],63.3% [100 µM],63.1% [100 µM],62.9% [100 µM],85.9% [100 µM],68.9% [100 µM],83.9% [100 µM]
O=C(Nc1ccccc1)Nc1ccccc1CNc1nc(Nc2ccc(OCCN3CCCC3)cc2)ncc1Cl,49.9%,85.8%,57.8%,39.6%,94.8%,18.2%,62.7%,31.5%,20.4%,37.9%,-6.4% (active),-0.283% (active),50.4%,106%,19.5%,86.1%,84.2%,2.33% (active),66.3%,71%
CCCCC/C=C/CCC(=O)N[C@H]1[C@H](Oc2c3cc4cc2Oc2ccc(cc2Cl)[C@@H](O[C@@H]2O[C@H](CO)[C@@H](O)[C@H](O)[C@H]2NC(C)=O)[C@@H]2NC(=O)[C@H](NC(=O)[C@@H]4NC(=O)[C@H]4NC(=O)[C@@H](Cc5ccc(c(Cl)c5)O3)NC(=O)[C@@H](N)c3ccc(O)c(c3)Oc3cc(O)cc4c3)c3ccc(O)c(c3)-c3c(O[C@H]4O[C@H](CO)[C@@H](O)[C@H](O)[C@@H]4O)cc(O)cc3[C@H](C(=O)O)NC2=O)O[C@H](CO)[C@H](O)[C@@H]1O,112%,96.4%,94.7%,82%,112%,103%,84.1%,102%,113%,101%,95.5%,120%,101%,114%,110%,111%,101%,104%,50.1%,96.5%
COc1cc(CNC(=O)CCCC/C=C/C(C)C)ccc1OCc1cn(-c2cccc([N+](=O)[O-])c2)nn1,88.4%,95.1%,89.5%,74.7%,105%,81.7%,79%,78.9%,90.2%,86.6%,78.4%,65.9%,76.9%,107%,94.2%,93.6%,89.4%,105%,90.8%,81.8%
COc1ccc(-c2ccc(-c3ccc(C(=N)N)nc3)s2)cc1,88.3%,38.8%,-78.9% (active),-96.8% (active),-65.8% (active),-100% (active),-92.3% (active),94.3%,-43.4% (active),-53.7% (active),0.29% (active),-41.1% (active),-17.4% (active),-73.1% (active),-79.7% (active),89.2%,-84.3% (active),-87.1% (active),-47.5% (active),25.5%
COc1cc(-c2ccc(-c3ccc(C(=N)N)s3)s2)cc(OC)c1OC,70%,74.4%,60%,67.1%,82.8%,2.6% (active),41.7%,84.5%,-7.27% (active),4.68% (active),-20.7% (active),-34.7% (active),13.9%,64.6%,45.1%,85%,71.7%,3.44% (active),44.1%,77.9%
CCOC(=O)c1cc(C(=O)c2cc(OC)cc(OC)c2)n2ccccc12,41.7%,73.7%,66.9%,62%,55.9%,48.6%,42.2%,28.8%,34.6%,30.6%,16.3%,27.6%,42.2%,95.2%,72.4%,35.8%,52.7%,-5.04% (active),39.4%,12.4%
Nc1nc(N)c2c(n1)NC(c1ccc3c(c1)OCO3)CC(c1cccc(Nc3ccncc3)c1)=N2 (stereo not given),86%,89.1%,94.6%,96.1%,99.6%,110%,78.8%,93%,70%,71.2%,53.1%,80.5%,83.8%,114%,98.7%,90.9%,79.7%,90.9%,81.4%,107%
